This is a sample that favours compounds with a hit; in the whole collection about 17% have one here.
ClpP mod – qHTS Assay for Activators of ClpP | ATP-dependent Clp protease proteolytic subunit (Bacillus subtilis (strain 168)), P80244 | Potency, µM (top dose mostly 57.5 µM) | AID 651965, 2013 | hit rate 1.9% among 340,000 | purified B. subtilis ClpP, FRET peptide cleavage, 20 min; active means well fitted falling curve with a large enough effect; inconclusive means small, poorly fitted or top-dose-only effect; inactive means no such curve, though single readings can be large or run the other way; further: the source files actives as falling curves though it sought activators and does not explain the sign; nearly all actives have a fitted effect of over 65% in size
Target sequence (P80244 whole entry, looked up): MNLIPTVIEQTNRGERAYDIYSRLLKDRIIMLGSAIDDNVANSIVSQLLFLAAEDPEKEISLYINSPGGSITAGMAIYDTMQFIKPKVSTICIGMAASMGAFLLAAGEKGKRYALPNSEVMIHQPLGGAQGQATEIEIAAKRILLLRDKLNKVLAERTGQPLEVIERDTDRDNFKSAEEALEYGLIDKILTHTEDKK
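Purified B. subtilis ClpP, 10 microg/mL final in Tris/HCl pH8 with KCl, BSA, glycerol and Tween-20, cleaved an Abz/nitrotyrosine-quenched decapeptide. Fluorescence (ex 320, em 430) was read at 0 and 20 min at room temperature. Delta was normalized to 5.8 microM ADEP and DMSO/no-enzyme controls.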
DT40 TDP1 no CPT – qHTS for Inhibitors of human tyrosyl-DNA phosphodiesterase 1 (TDP1): qHTS in cells in absence of CPT; AID 686978, 2013; DT40 Tdp1-/- hTDP1 cells, no CPT, ATP luminescence, 48 h; Potency, µM (highest dose often 46.2 µM), most hits filed as inhibitors; hit rate 15% among 420,000; further: nearly all actives have a fitted effect of over 55% in size
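Chicken DT40 Tdp1-/- cells complemented with human TDP1, screened without camptothecin (DMSO vehicle only), 400 cells/well. Compounds pin-transferred, cells incubated at 37 °C for at least 48 hr. Growth read as ATP-dependent luminescence (CellTiter-Glo, 30 min at RT).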
TDP1 block – TDP1 (human) enzyme inhibition. Q9NUW8. recombinant TDP1, AlphaScreen DNA substrate cleavage. Potency, µM (titrated, usually from 130 µM), hits mostly inhibitors. hit rate 0.28% among 350,000. AID 485290; further: nearly all actives have a fitted effect of over 40% in size
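Steps: enzyme plus compound, 15 min RT; add biotin/phosphotyrosine-FITC oligonucleotide (15 nM final), react 5 min; add donor/acceptor beads (10 ug/ml final), 10 min; read AlphaScreen. Tdp1 at 1 nM final.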
DT40 TDP1 CPT – growth inhibition of DT40 Tdp1-/-;hTDP1 cells with camptothecin (screen for TDP1 inhibitors); Potency, µM (titrated, usually from 46.2 µM), actives largely listed as inhibitors; hit rate 12% among 420,000; chicken DT40 Tdp1-/-;hTDP1 cells + 20 nM CPT, ATP luminescence, 48 h; further: nearly all actives have a fitted effect of over 55% in size
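Chicken DT40 Tdp1-/- cells complemented with human TDP1, 400 cells/well, exposed to compounds plus 20 nM camptothecin for at least 48 h at 37 C; viability read as ATP content by CellTiter-Glo luminescence.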
Numbers stand for hits; 0 = inactive; ? = inconclusive; - = no result given; ! = not confirmed by another sample; [ ] = another dose, or the depositor's remark. Unless noted, the call rests on the fitted dose curve; in most records, active means well fitted curve in the direction sought with a large enough effect; inconclusive means small, poorly fitted or top-dose-only effect, or another doubt; inactive means no such curve, though single readings can be large; an effect the other way counts as inactive or inconclusive.

SMILES	ClpP mod	DT40 TDP1 no CPT	TDP1 block	DT40 TDP1 CPT
COc1ccc(NC(=O)CCc2nc3cccnc3n2-c2ccccc2)c(OC)c1	0	?	0	?
CCSc1nnc(-c2cccs2)o1	28.2µM	0	0	0
O=C(Cn1ncc2c3ccccc3n(Cc3ccc(Cl)cc3)c2c1=O)NCCC1=CCCCC1	0	0	0	0
Cc1nc2scc(C)n2c(=O)c1S(=O)(=O)Nc1ccc(N2CCN(S(C)(=O)=O)CC2)cc1	0	18µM	0	23µM
CCCCCCCCCCCCCCCC(=O)OC(CC(=O)O)C[N+](C)(C)C (centres undefined)	0	?	0	5.8µM
COC(=O)CN1C(=O)[C@H]2[C@@H](/C=C/c3ccccc3)N3C(=O)CN(Cc4ccc(-c5ccccc5)cc4)C(=O)[C@@]3(C)[C@H]2C1=O	0	?	0	26µM
COc1ccc(NC(=O)c2cc3c(=O)n(Cc4cccs4)ccc3nc2C)c(OC)c1	0	?	0	16µM
N=C(SC1CC(=O)N(c2ccc(F)cc2)C1=O)N1N=C(c2ccccc2)CC1c1ccccc1 (centres undefined)	-	?	0	16µM
Cc1ccc(S(=O)(=O)N2CCCCC2)cc1NCC(=O)Nc1ccc(Br)cc1F	0	3.7µM	-	4.6µM
O=C(NC1CC1)c1cccc2c1C(=O)c1ccc(N3CCC(Cc4ccccc4)CC3)cc1S2(=O)=O	0	13µM	0	23µM
c1ccc(CCn2c3ccccc3c3nnc(SCc4ccc5nonc5c4)nc32)cc1	0	16µM	0	15µM
O=C(C[n+]1ccc(Cl)c2ccc(Cl)cc21)c1ccc(F)cc1	0	3.5µM	-	10µM
COc1ccc(CN2CCC[C@]3(N[C@H](c4ccc(OC)cc4)[C@@H]4C(=O)N(C)C(=O)[C@@H]43)C2=O)cc1	0	0	-	0
c1ccc(CN2C3=NCCN3c3ccccc32)cc1	0	0	0	0
O=C(NCC(=O)N1CCN(C(c2ccccc2)c2ccccc2)CC1)c1ccccc1Br	0	20.6µM	-	?
COc1c(-c2ccc(O)c(O)c2)oc2cc(O)cc(O)c2c1=O	0	9.2µM!	0	10µM!
O=C(CCN1C(=O)/C(=C/c2ccc(F)cc2)SC1=S)NNC(=O)c1cccnc1	0	9.2µM	0	?
CC(C#N)Sc1nnc(Nc2ccccc2)s1 (centres undefined)	-	18.4µM	0	0
COc1ccccc1N(CC(=O)N/N=C/c1ccc(C(=O)O)cc1)S(=O)(=O)c1ccc(C)cc1	0	0	0	0
C[C@H]1CN=C(N(C)C)N1CCC1CCCCC1	0	16.4µM	0	?
CCOC(=O)N1CCN(C(=O)Nc2ccc3oc(C)nc3c2)CC1	0	0	0	0
CN(NS(=O)(=O)c1ccc(Cl)cc1)c1ncc(C(F)(F)F)cc1Cl	-	?	0	?
O=Cc1ccc(OCc2nnc(-c3ccccc3Br)o2)cc1	-	0	0[0.0935 µM]	0
COC(=O)c1ccc(OCc2nn[nH]n2)cc1	0	0	-	0
O=C(CCS(=O)(=O)c1ccc2c(c1)NC(=O)CS2)NCCc1ccccc1	0	0	0	0
SMILES	ClpP mod	DT40 TDP1 no CPT	TDP1 block	DT40 TDP1 CPT
CCOC(=O)N1CCC(NS(=O)(=O)c2cc(C(=O)OC)n(C)c2)CC1	0	0	-	0
CC1CCN(S(=O)(=O)c2ccc3nc(Nc4cccc(C(F)(F)F)c4)ccc3c2)CC1	0	?	0	18µM
O=C(CSc1ccc(-c2ccco2)nn1)Nc1ccc(F)cc1F	0	?	0	?
Cc1cccc(NC(=O)Cc2nc(-c3c[nH]c(C(=O)N4CCCC4)c3)cs2)c1	0	?	0	?
C[C@H](NC(=O)c1nc[nH]c1C(=O)N[C@@H](C)c1ccccc1)C(=O)OC(C)(C)C	0	0	0	?
Cc1ccccc1OCCCN1CCCC1	0	0	0	0
CCCCOc1ccc(-c2nnc(-c3ccncc3)o2)cc1	15.8µM	20.6µM	0	?
CCN(Cc1ccc(OC)c(F)c1)C(C)C(=O)Nc1ccc(S(=O)(=O)N2CCCC2)cc1 (centres undefined)	0	20.6µM	0	?
CCOc1ccc(CCNC(=O)C2CSC3(C)CCC(=O)N23)cc1OCC (centres undefined)	0	0	0	0
COc1ccccc1NC(=O)CN1CCC(n2nnc3cc(F)ccc32)CC1	0	?	0	16µM
Cc1ccc(S(=O)(=O)N2C[C@H]3n4c(=O)ccc(=O)n4C[C@H](OC(=O)NCC4CCCCC4)[C@@]3(O)C2)cc1	0	3.66µM	-	2.59µM
CC[C@@]12C(=O)N(c3ccc(C)cc3)C(=O)N1[C@H](c1ccc(Br)cc1)[C@@H]1C(=O)N(C(C)(C)C)C(=O)[C@@H]12	0	?	-	7.3µM
O=C(NCCCCCCCN1CCCCCCC1)C(C1CCCCC1)C1CCCCC1	0	15µM	-	13µM
Cc1noc(Cn2c(=O)c3ccccc3n(CC(=O)Nc3ccc(C(C)C)cc3)c2=O)n1	0	16µM	0	?
O=C(NCCCn1ccnc1)c1ccc(S(=O)(=O)N2CCCCCC2)cc1	0	?	0	?
Cc1nn(Cc2ccccc2Cl)c(C)c1NC(=O)/C=C/c1cnn(C)c1	0	?	0	0
Cc1cc([N+](=O)[O-])ccc1NC(=O)CN1C2CCC1CC(NC(=O)NC13CC4CC(CC(C4)C1)C3)C2 (centres undefined)	-	5.17µM	0	14.6µM
CCOC(=O)c1cccc(NS(=O)(=O)c2ccc3[nH]c4c(c3c2)CCCC4)c1	0	?	0	23.1µM
COc1ccc(CN2C(=O)C(CC(=O)NC3CCCCC3)CC(C(=O)N(C)C)=C2C)cc1 (centres undefined)	0	0	-	?
COCCNc1ncnc2c1cnn2-c1ccc(Cl)cc1	22.4µM	?	0	0
CC(C)c1ccc(NC(=O)CCNC(=O)N2CC(=O)Nc3ccccc32)cc1	0	0	0	0
COc1ccc(C(=O)Nc2cccc(C(=O)OCc3cc(=O)n4nc(C5CC5)sc4n3)c2)cc1	0	?	0	?
Cc1ccc(Cl)cc1N1CCN(C2(c3ccccc3)C(=O)c3ccccc3C2=O)CC1	0	?	0	?
COc1cc(CN2CCCC(n3cc(C(=O)N4CCCCC4)nn3)C2)cc(OC)c1OC (centres undefined)	-	0	-	0[9.04 µM]
O=C(C1=C[C@@H](c2ccccc2)C[C@@H](OCCCCO)O1)N1CCOCC1	0	0	0	0
O=S(=O)(c1cccs1)N1CN(Cc2ccccc2)c2nc3ccccc3nc21	?	?	0	?
O=C(Nc1cccc(-c2nc3ccccc3o2)c1)c1cc([N+](=O)[O-])ccc1N1CCOCC1	0	8.2µM	0	?

From PubChem BioAssay
